# Assay results taken from PubChem BioAssay AID493162 (ICCB-Longwood Screening Facility, Harvard Medical School, 2011).
# About 430 (0.93%) of roughly 46,000 compounds were called active. Rule as the data show it: active = normalized absorbance mostly below about 85% (no sharp cut-off); inactive = mostly above about 86%. The list comes from a sample in which actives are over-represented; it also holds similar structures and randomly drawn compounds.
# Test system: Vaccinia virus DNA polymerase (E9) processive complex
# Experiment: vaccinia E9 polymerase processive synthesis inhibitors, primary screen, biochemical, absorbance (AID 493162)
# Conditions: in vitro processive DNA synthesis, absorbance read-out; active compounds read low; concentration not given here
row,SMILES,normalized absorbance
1,O=C(CCc1nc(-c2ccccc2)no1)N1CCCCC1,94.1% (inactive)
2,O=C(Nc1nc(-c2ccccc2)cs1)c1cccc(S(=O)(=O)N2CCCC2)c1,111% (inactive)
3,O=C(O)c1ccc(NC(=O)C23CC4CC(CC(C4)C2)C3)cc1,95.6% (inactive)
4,C=CCn1c(SCC(=O)Nc2nnc(CC)s2)nnc1-c1cccs1,99.4% (inactive)
5,CC(=Nc1ccc(N(C)C)cc1)C1=C(O)c2ccccc2C1=O,103% (inactive)
6,CC(NC(=O)Nc1ccc2c(c1)N(C)C(=O)c1ccccc1S2)c1ccccc1 (configuration not stated),110% (inactive)
7,CC12CCC3C(CCC4CCCCC43C)C1C/C(=C\c1ccc[nH]1)C2=O (configuration not stated),101% (inactive)
8,CC(C)NC(=O)Oc1noc2ccc(Cl)cc12,99.1% (inactive)
9,Cc1cc(-c2cn(/N=C/c3ccc(Cl)cc3Cl)c(N)n2)c(C)s1,97.6% (inactive)
10,O=C(Nc1ccc(-c2nc3ccccc3o2)cc1)c1ccc(Oc2ccccc2)cc1,100% (inactive)
11,Cc1ccc(NC(=O)/C=C/c2ccc(Br)o2)cc1,100% (inactive)
12,Cc1ccc(NCC(O)c2ccc(Cl)cc2)cc1 (configuration not stated),102% (inactive)
13,Cc1cc(C(=O)OCC(=O)N2C(C)CCCC2C)c2ccccc2n1 (configuration not stated),106% (inactive)
14,Cc1nc(N2CC(C)OC(C)C2)c2c3c(sc2n1)CCC3 (configuration not stated),100% (inactive)
15,Cc1ccc(-c2cn3nc(N4CCC(C(=O)NCCCN5CCCCC5)CC4)sc3n2)cc1,104% (inactive)
16,O=C(NCc1ccccc1Cl)C1(c2ccccc2)CCCC1,97.8% (inactive)
17,Cn1c(NCc2ccccc2)nc2ccccc21,101% (inactive)
18,CC[n+]1c(C)n(-c2ccccc2)c2ccc(N)cc21,99.4% (inactive)
19,O=C(O)CCNC(=O)c1ccc2c(c1)OCCO2,102% (inactive)
20,Cc1nc2ccccc2nc1SCC(=O)O,103% (inactive)
21,FC(F)(F)c1cccc(Oc2cnc3ccccc3n2)c1,95.2% (inactive)
22,O=C1CN(C(=O)CCC(=O)c2ccc(F)cc2)c2ccccc2N1,101% (inactive)
23,O=C(O)CCc1nc2cc(Cl)ccc2n(Cc2ccccc2)c1=O,98.8% (inactive)

row,SMILES,normalized absorbance
1,Cc1ccccc1NC1=NC2(CCCCC2)N=C(N)N1,100% (inactive)
2,CCc1ccc(/C=C2\SC(=S)N(CCCC(=O)Nc3cccnc3)C2=O)cc1,99.7% (inactive)
3,CC(c1ccco1)N(C(=O)c1cccnc1Cl)c1ccccn1 (configuration not stated),97.4% (inactive)
4,Cn1c(C(=O)NC2CCCC2)cc2oc3ccccc3c21,104% (inactive)
5,Fc1ccc(CNCc2ccccn2)cc1,105% (inactive)
6,CC(C)N(C(=O)CSc1ncn[nH]1)c1ccccc1,95.7% (inactive)
7,c1csc(Nc2nc3cc4c(cc3s2)OCO4)n1,96.8% (inactive)
8,O=C(N=C1SC2CS(=O)(=O)CC2N1c1ccccc1)c1ccccc1 (configuration not stated),112% (inactive)
9,CC(C)(C)c1cc(C(F)(F)F)n2ncnc2n1,99.9% (inactive)
10,O=C1NC(=Nc2ccc(O)cc2)S/C1=C\c1ccc(Cl)cc1Cl,100% (inactive)
11,Cn1nnnc1SCC(=O)Nc1nccs1,104% (inactive)
12,c1ccc(-c2cc(NCC3CC3)n3cnnc3n2)cc1,98.2% (inactive)
13,CCOc1ccc(S(=O)(=O)N2CCC(C)CC2)cc1,99% (inactive)
14,OC1CCN(c2ncc(C(F)(F)F)cc2Cl)CC1,105% (inactive)
15,CC(=O)Nc1ccc(C2N3CCCN23)cc1 (configuration not stated),100% (inactive)
16,COc1cc2c3c(c1OC)C1(C=CC(=O)C=C1)CC3[N+](C)(C)CC2 (configuration not stated),75.6% (inactive)
17,COCCn1cc(C(=O)NC2CCCCCC2)c2c3ccccc3n(C)c2c1=O,102% (inactive)
18,O=C(COC(=O)c1n[nH]c2ccccc12)NC(c1ccccc1)c1ccccc1,98.6% (inactive)
19,C=CCSc1nc2ccccc2[nH]1,89.7% (active)
20,Clc1ccc(-c2ncc3ccccn23)c(Cl)c1,101% (inactive)
21,CCc1nc2ccccc2n1CC(=O)N(c1ccccc1)C(C)C,99.6% (inactive)
22,S=c1cc(-c2ccccc2)oc(-c2ccccc2)c1,99.9% (inactive)
23,O=C(NCCc1ccccc1)C(C(=O)c1ccccc1)n1ccccc1=O (configuration not stated),104% (inactive)

row,SMILES,normalized absorbance
1,CCN1CCCC1CNC(=O)c1cc2c(=O)n(C)c3ccccc3c2n1C (configuration not stated),51.4% (active)
2,CCNCC1Cc2ccccc2O1 (configuration not stated),110% (inactive)
3,CN1CCN(c2nc(NCC3CCCO3)c3ccccc3n2)CC1 (configuration not stated),98.7% (inactive)
4,O=C(O)CC(c1ccccc1)c1cc(Cl)ccc1O (configuration not stated),73.5% (active)
5,CCOC(=O)c1c(C)oc2ccc(OC(=O)c3ccco3)cc12,99.5% (inactive)
6,O=C(O)CSc1ccc(Br)c2cccc(Cl)c12,81.7% (inactive)
7,COC(=O)c1coc(-c2ccccc2)n1,102% (inactive)
8,COC(=O)CN1C(=O)c2cccnc2Oc2ccc(C)cc21,92% (inactive)
9,Cc1nc2ccc(S(=O)(=O)NC(CC(C)C)C(=O)NC3CCCCCC3)cc2s1 (configuration not stated),103% (inactive)
10,COC(=O)Nc1cn(Cc2ccccn2)c(=O)c2ccccc12,112% (inactive)
11,CC(C)=CCC(O)C1=CC(=O)c2c(O)ccc(O)c2C1=O (configuration not stated),81.9% (active)
12,Cc1ccc(-c2nc(C)sc2CC(=O)O)cc1,98.3% (inactive)
13,CCN1C(=O)/C(=C/C=C/c2ccco2)C(=O)NC1=S,64.7% (active)
14,CC(=O)Nc1ccc2c(c1)CN(C1CCCCC1)CO2,89% (inactive)
15,CC(C)Oc1cccc(NC(=O)Cc2ncc(C(F)(F)F)cc2Cl)c1,103% (inactive)
16,C[N+](C)(C)CCOC(=O)c1ccccc1,99.6% (inactive)
17,CCC(=O)Oc1ccc(Br)cc1/C=C1\Sc2ccccc2C1=O,99.9% (inactive)
18,CC(C)(C)c1cn2c3ccccc3nc2n1CCCO,96.5% (inactive)
19,O=C(NCCCN1CCCC1)c1cc(-c2ccncc2)nc2ccccc12,86.5% (inactive)
20,O=c1c(/C=N\O)coc2ccc(F)cc12,79.3% (inactive)
21,Cc1ccc(S(=O)(=O)NCc2ccc(C(=O)NC3CCC(C)CC3)cc2)cc1 (configuration not stated),99% (inactive)
